Among the data in PubChem BioAssay are composite z-score values, retold here.

Chain of Focal adhesion kinase 1 (Homo sapiens) (Q05397 whole entry, looked up): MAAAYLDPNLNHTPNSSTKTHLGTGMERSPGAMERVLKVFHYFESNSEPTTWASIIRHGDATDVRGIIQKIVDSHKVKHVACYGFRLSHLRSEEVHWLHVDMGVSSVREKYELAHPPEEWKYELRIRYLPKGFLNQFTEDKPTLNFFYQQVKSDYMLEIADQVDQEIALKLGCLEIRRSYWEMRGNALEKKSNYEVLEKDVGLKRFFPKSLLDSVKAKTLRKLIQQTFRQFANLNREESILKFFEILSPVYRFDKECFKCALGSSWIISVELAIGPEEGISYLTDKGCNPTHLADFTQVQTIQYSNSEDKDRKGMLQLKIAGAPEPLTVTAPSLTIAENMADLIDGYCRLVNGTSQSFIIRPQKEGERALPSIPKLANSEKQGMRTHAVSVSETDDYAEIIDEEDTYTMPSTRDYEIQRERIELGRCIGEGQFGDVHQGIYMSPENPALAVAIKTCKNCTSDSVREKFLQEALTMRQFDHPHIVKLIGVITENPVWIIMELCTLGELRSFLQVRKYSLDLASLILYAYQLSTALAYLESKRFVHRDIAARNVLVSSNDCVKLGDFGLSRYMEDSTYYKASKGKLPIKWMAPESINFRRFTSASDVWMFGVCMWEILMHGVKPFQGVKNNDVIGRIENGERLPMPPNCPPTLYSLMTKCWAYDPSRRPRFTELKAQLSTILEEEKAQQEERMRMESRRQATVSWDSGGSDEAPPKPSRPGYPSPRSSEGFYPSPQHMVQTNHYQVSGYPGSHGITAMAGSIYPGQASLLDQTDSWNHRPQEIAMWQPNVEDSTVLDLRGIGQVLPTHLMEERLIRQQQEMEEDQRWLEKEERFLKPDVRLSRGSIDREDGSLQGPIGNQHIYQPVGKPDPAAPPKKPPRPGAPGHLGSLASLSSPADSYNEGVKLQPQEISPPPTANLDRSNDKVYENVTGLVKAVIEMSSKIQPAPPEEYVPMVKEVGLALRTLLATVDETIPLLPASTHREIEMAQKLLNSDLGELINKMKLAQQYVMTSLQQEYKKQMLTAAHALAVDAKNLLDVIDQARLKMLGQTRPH

One test deals with Human papillomavirus type 1a E7 protein (residues 1-88). As to the kind of experiment: HPV1a E7 small-molecule binders, primary screen, biochemical, small-molecule microarray, residues 1-88, 635 nm (AID 1129). The settings on record: small-molecule microarray binding, fluorescence 635 nm; higher = more signal.
For the molecule `CC(C)(C)N1CC=CC23O[C@@H]4C=CCCOC(=O)C4[C@H]2C(=O)N(CCCCCCO)[C@@H]3C1=O` (stereo partly specified), the composite z-score was found to be 0.11.
As to `O=C1C=C(c2ccccc2)C(=O)C2=C1CC([C@H]1Oc3ccccc3S(=O)(=O)N3CCC[C@@H]13)=CC2`, the composite z-score was determined as 0.154.
On the same count and under the same terms, for `O=C(NCc1ccc(F)cc1)[C@H]1C[C@H]2C(=O)N3CCC[C@H]3C(=O)N2[C@H]1c1ccc(O)cc1` the value was -0.825; for `CC(=O)c1ccc(C(O)C2C=CC3C(=O)N(c4ccccc4)C(=O)C3N2Nc2ccc(C(C)C)cc2)cc1` (stereo unspecified), 1.23; for `CCCCC(O)C1C=CC2C(=O)N(c3ccccc3)C(=O)C2N1Nc1ccc([N+](=O)[O-])cc1` (stereo unspecified), 1.24.
The same measure, in the same setting: to `O=C1[C@@H]2[C@@H](CC(COc3ccccc3)=C([C@H](O)CCc3ccccc3)[C@@H]2CO)C(=O)N1Cc1ccccc1` belongs 0.332.
Still for that read-out and setting: for `COC(=O)[C@@]1(Cc2ccc(F)cc2)[C@H]2c3cc(C(=O)N(C)C)n(C)c3C[C@H]2CN1C(=O)c1ccccc1` the value was 0.372; for `C[N+](C)(C)CCCC[C@@H]1NC(=O)[C@H]2C[C@@H](C(=O)NCCCCCNC(=O)CS)[C@@H](c3cccc(OCCO)c3)N2C1=O`, 0.518.
`COC(=O)C[C@H]1O[C@@]2(C[C@@H]1[Si](C)(C)C)C(=O)N(C)c1ccccc12` had a composite z-score of 0.643.
Same read-out and setting: to `C=CCOC(=O)[C@H]1[C@@H]2C(=O)O[C@@H](c3ccccc3)[C@@H](c3ccccc3)N2[C@@H](c2ccc(OCCOC(=O)[C@@H]3C[C@@H]4C(=O)N[C@@H](CCCC[N+](C)(C)C)C(=O)N4[C@@H]3c3ccc(O)cc3)cc2)[C@]12C(=O)Nc1ccc(I)cc12` belongs 0.377.
On the same count and under the same terms, for `C=CC[C@@]1(C(=O)OC)N=C(c2ccc(OCCCO)cc2)O[C@@H]1c1ccccc1N=[N+]=[N-]` the value was 1.24; for `C=CC[C@@]1(C(=O)N(C)C)N=C(c2ccc(OCCCO)cc2)O[C@@H]1c1ccccc1CN=[N+]=[N-]`, 1.22; for `CCCCCC1=C2CNC(CC(C)C)(C(=O)OC)C=C2C(C)C1=O` (stereo unspecified), 1.17.
Still for that read-out and setting: to `COc1ccc(C(O)C2C=CC3C(=O)NC(=O)C3N2Nc2ccc(Cl)cc2Cl)c2ccccc12` (stereo unspecified) belongs 1.15; to `CCOC(=O)C[C@H]1[C@H](OC(=O)Cc2ccc3c(c2)OCO3)[C@@H](NC(=O)c2ccc3ccccc3n2)c2cc(OCCCO)ccc2N1C(=O)Cc1ccc(OC)cc1`, 0.672; to `CCCCC(O)C1C=CC2C(=O)N(c3ccccc3)C(=O)C2N1Nc1ccccc1` (stereo unspecified), 1.14.
In turn, `COc1ccc([Si](C)(C)[C@@H]2[C@@H](CC(=O)N3CCC[C@H]3CO)O[C@]3(C(=O)N(Cc4ccc(N5CCOC5=O)cc4)c4ccccc43)[C@H]2C)cc1` yielded a composite z-score of 0.783.
In the case of `CC(C)NC(=O)[C@@]1(c2ccc([N+](=O)[O-])cc2)CC(=O)N(CC23CC4CC(CC(C4)C2)C3)[C@@H]1c1ccc(CO)cc1`, the composite z-score is 1.18.
On the same count and under the same terms, for `C=C(CCCC)/C(=C/C[C@H](OC(C)=O)c1cccc(OCCO)c1)c1cnc2ccccc2c1` the value was -0.263.
The same measure, in the same setting: for `COCCOC(=O)N1C(=O)[C@@]2(c3cc(C#CCCO)ccc31)[C@H](c1ccc(OCCO)cc1)N1[C@H](c3ccccc3)[C@H](c3ccccc3)OC(=O)[C@H]1[C@@H]2C(=O)N1CCCCCCC1` the value was 1.2; for `COc1ccc([Si](C)(C)[C@@H]2[C@@H](CC(=O)N(CCO)Cc3ccccc3)O[C@]3(C(=O)N(Cc4ccc(N5C(=O)c6cccc7cccc5c67)cc4)c4ccccc43)[C@H]2C)cc1`, 0.65.
Same read-out and setting: for `CCOC(=O)C1=CC[C@@H](c2ccc(OC)cc2)N(S(=O)(=O)c2ccc(C)cc2)[C@H]1CC` the value was 1.22; for `CN1C(=O)C2C(C1=O)C1C=C(c3ccc(CO)cc3)C2C(C2CC2)N1C` (stereo unspecified), -0.164.
`C=C(CCCC)C(=O)CC[C@@H](OC(=O)c1ccccc1-c1ccccc1C(=O)O)c1ccccc1OCCO`: the composite z-score came out at 0.421.
`C=C1C(=O)C=C2CN(C(=O)c3ccccc3)[C@@](Cc3ccc(OC)cc3)(C(=O)OC)[C@@H]12` yielded a composite z-score of 1.26.
On the same count and under the same terms, for `COC(=O)[C@@]1(Cc2ccc(F)cc2)[C@H]2c3cc(C(=O)N4CCCC4)n(CCc4ccccn4)c3C[C@H]2CN1C(=O)c1ccccc1` the value was 0.786.

The next test has as its target Focal adhesion kinase 1 (Homo sapiens) (UniProt Q05397). Nature of the test: small-molecule microarray binders of FAK, primary screen, biochemical, 635/667 nm fluorescence, BSA, DTT (AID 1130).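 Note: composite of spot emission at 667 nm and signal to noise over triplicate slides.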 As to conditions: PTK2 binding, 635 nm fluorescence, higher = more signal.
Turning to `C=CCOC(=O)[C@H]1[C@@H]2C(=O)O[C@@H](c3ccccc3)[C@@H](c3ccccc3)N2[C@@H](c2ccc(OCCOC(=O)[C@H]3C[C@H]4C(=O)N[C@@H](CC(C)C)C(=O)N4[C@H]3c3ccc(O)cc3)cc2)[C@]12C(=O)Nc1ccccc12`, the composite z-score came out at 0.66.
Still for that read-out and setting: to `CCOC(=O)C1=C[C@@H](C(C)(C)C)N(S(=O)(=O)c2ccc(C)cc2)[C@H]1c1ccc(C#N)cc1` belongs 0.637; to `C=CCOC(=O)[C@@H]1[C@H]2C(=O)O[C@H](c3ccccc3)[C@H](c3ccccc3)N2[C@H](c2ccc(OCCOC(=O)[C@H]3C[C@H]4C(=O)N[C@@H](CCCCN(C)C)C(=O)N4[C@H]3c3ccc(O)cc3)cc2)[C@@]12C(=O)Nc1ccc(I)cc12`, 1.03.
Molecule `COC(=O)[C@H](Cc1ccc(O)cc1)N[C@@H](/C=C/C1CC1)[C@H](O)Cc1ccccc1` came in with a composite z-score of -0.408.
Same read-out and setting: to `O=C(NCC(O)CO)C1N=C(c2ccc(OCCCO)cc2)N(c2ccccc2)O1` (stereo unspecified) belongs -0.102; to `CCCc1cc2c(n1CCc1ccc(Cl)cc1)C(C)C1CN(C(=O)c3ccccc3)C(C)(C(=O)OC)C21` (stereo unspecified), 1.96; to `CC(C)(C)OC(=O)CC[C@]1(C(=O)NCC(O)CO)N=C(c2ccc(OCCCO)cc2)O[C@H]1c1ccccc1N=[N+]=[N-]` (stereo partly specified), 0.696.
Same read-out and setting: to `COc1ccc([Si](C)(C)[C@H]2[C@H](CC(=O)N3CCC[C@H]3CO)O[C@@]3(C(=O)N(Cc4ccc(N5CCCCC5=O)cc4)c4ccccc43)[C@@H]2C)cc1` belongs 0.516; to `CN1C(=O)[C@@H]2[C@@H](CC(COc3ccccc3)=C3[C@@H](CCc4ccccc4)OB(O)C[C@@H]32)C1=O`, -0.175.
`CC(C)(C)N1CC=CC23O[C@@H]4C=CCCOC(=O)C4[C@H]2C(=O)N(CCCCCCO)[C@@H]3C1=O` (stereo partly specified): the composite z-score is -0.385.
`O=C1C=C(c2ccccc2)C(=O)C2=C1CC([C@H]1Oc3ccccc3S(=O)(=O)N3CCC[C@@H]13)=CC2` had a composite z-score of -0.263.
Molecule `O=C(NCc1ccc(F)cc1)[C@H]1C[C@H]2C(=O)N3CCC[C@H]3C(=O)N2[C@H]1c1ccc(O)cc1` displayed a composite z-score of -0.753.
Molecule `CC(=O)c1ccc(C(O)C2C=CC3C(=O)N(c4ccccc4)C(=O)C3N2Nc2ccc(C(C)C)cc2)cc1` (stereo unspecified) yielded a composite z-score of 0.329.
On the same count and under the same terms, to `CCCCC(O)C1C=CC2C(=O)N(c3ccccc3)C(=O)C2N1Nc1ccc([N+](=O)[O-])cc1` (stereo unspecified) belongs 1.16.
As for `O=C1[C@@H]2[C@@H](CC(COc3ccccc3)=C([C@H](O)CCc3ccccc3)[C@@H]2CO)C(=O)N1Cc1ccccc1`, the composite z-score came to 1.2.
Molecule `COC(=O)[C@@]1(Cc2ccc(F)cc2)[C@H]2c3cc(C(=O)N(C)C)n(C)c3C[C@H]2CN1C(=O)c1ccccc1` showed a composite z-score of 0.154.
Consider `C[N+](C)(C)CCCC[C@@H]1NC(=O)[C@H]2C[C@@H](C(=O)NCCCCCNC(=O)CS)[C@@H](c3cccc(OCCO)c3)N2C1=O`, for which the composite z-score is 0.247.
Same read-out and setting: to `COC(=O)C[C@H]1O[C@@]2(C[C@@H]1[Si](C)(C)C)C(=O)N(C)c1ccccc12` belongs -0.203.
Molecule `C=CCOC(=O)[C@H]1[C@@H]2C(=O)O[C@@H](c3ccccc3)[C@@H](c3ccccc3)N2[C@@H](c2ccc(OCCOC(=O)[C@@H]3C[C@@H]4C(=O)N[C@@H](CCCC[N+](C)(C)C)C(=O)N4[C@@H]3c3ccc(O)cc3)cc2)[C@]12C(=O)Nc1ccc(I)cc12` registered a composite z-score of 0.898.
Still for that read-out and setting: to `C=CC[C@@]1(C(=O)OC)N=C(c2ccc(OCCCO)cc2)O[C@@H]1c1ccccc1N=[N+]=[N-]` belongs 0.568.
Turning to `C=CC[C@@]1(C(=O)N(C)C)N=C(c2ccc(OCCCO)cc2)O[C@@H]1c1ccccc1CN=[N+]=[N-]`, the composite z-score turned out to be 0.188.
On the same count and under the same terms, for `CCCCCC1=C2CNC(CC(C)C)(C(=O)OC)C=C2C(C)C1=O` (stereo unspecified) the value was 1.61; for `COc1ccc(C(O)C2C=CC3C(=O)NC(=O)C3N2Nc2ccc(Cl)cc2Cl)c2ccccc12` (stereo unspecified), 0.486; for `CCOC(=O)C[C@H]1[C@H](OC(=O)Cc2ccc3c(c2)OCO3)[C@@H](NC(=O)c2ccc3ccccc3n2)c2cc(OCCCO)ccc2N1C(=O)Cc1ccc(OC)cc1`, -0.307.
Same read-out and setting: to `CCCCC(O)C1C=CC2C(=O)N(c3ccccc3)C(=O)C2N1Nc1ccccc1` (stereo unspecified) belongs 0.438; to `COc1ccc([Si](C)(C)[C@@H]2[C@@H](CC(=O)N3CCC[C@H]3CO)O[C@]3(C(=O)N(Cc4ccc(N5CCOC5=O)cc4)c4ccccc43)[C@H]2C)cc1`, 0.939.
Consider `CC(C)NC(=O)[C@@]1(c2ccc([N+](=O)[O-])cc2)CC(=O)N(CC23CC4CC(CC(C4)C2)C3)[C@@H]1c1ccc(CO)cc1`, for which the composite z-score was found to be 0.601.
Turning to `C=C(CCCC)/C(=C/C[C@H](OC(C)=O)c1cccc(OCCO)c1)c1cnc2ccccc2c1`, the composite z-score was -0.494.
Still for that read-out and setting: for `COCCOC(=O)N1C(=O)[C@@]2(c3cc(C#CCCO)ccc31)[C@H](c1ccc(OCCO)cc1)N1[C@H](c3ccccc3)[C@H](c3ccccc3)OC(=O)[C@H]1[C@@H]2C(=O)N1CCCCCCC1` the value was 0.644; for `COc1ccc([Si](C)(C)[C@@H]2[C@@H](CC(=O)N(CCO)Cc3ccccc3)O[C@]3(C(=O)N(Cc4ccc(N5C(=O)c6cccc7cccc5c67)cc4)c4ccccc43)[C@H]2C)cc1`, 0.369; for `CCOC(=O)C1=CC[C@@H](c2ccc(OC)cc2)N(S(=O)(=O)c2ccc(C)cc2)[C@H]1CC`, 0.493.
The same measure, in the same setting: to `CN1C(=O)C2C(C1=O)C1C=C(c3ccc(CO)cc3)C2C(C2CC2)N1C` (stereo unspecified) belongs -0.324; to `C=C(CCCC)C(=O)CC[C@@H](OC(=O)c1ccccc1-c1ccccc1C(=O)O)c1ccccc1OCCO`, -0.104.
Same read-out and setting: to `C=C1C(=O)C=C2CN(C(=O)c3ccccc3)[C@@](Cc3ccc(OC)cc3)(C(=O)OC)[C@@H]12` belongs 0.408; to `COC(=O)[C@@]1(Cc2ccc(F)cc2)[C@H]2c3cc(C(=O)N4CCCC4)n(CCc4ccccn4)c3C[C@H]2CN1C(=O)c1ccccc1`, 0.754.
